In assay [1] the target is Glutathione peroxidase 1 (Homo sapiens) (UniProt P07203). Kind of assay: Primary qHTS Assay for Inhibitors of Recombinant Selenoprotein Glutathione Peroxidase 1 (GPX1) (AID 1845191). For activity, negative = inhibition: % is set by controls: 0 for no effect and ±100 for the full control effect. Note: nearly all actives have a fitted effect of over 65% in size. Note: potency is the fitted concentration of half-maximal effect. The method, boiled down: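 GPX1 10 nM, GR 100 nM, GSH 1 mM, NADPH 0.5 mM, CHP 0.5 mM (final). 30-min cpd preincubation, RT. Ex340/Em450 read t=0, t=15 min.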
Glutathione peroxidase 1 (Homo sapiens), sequence (P07203 whole entry, looked up): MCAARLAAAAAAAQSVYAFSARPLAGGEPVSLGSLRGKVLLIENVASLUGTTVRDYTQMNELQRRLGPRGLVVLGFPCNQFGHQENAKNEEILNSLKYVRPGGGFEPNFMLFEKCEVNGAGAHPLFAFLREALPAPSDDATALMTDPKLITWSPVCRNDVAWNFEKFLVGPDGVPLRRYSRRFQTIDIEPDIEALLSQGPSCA
In assay [2] the target is Phospholipid hydroperoxide glutathione peroxidase GPX4 (Homo sapiens) (UniProt P36969). The assay can be described thus: Primary qHTS Assay for Inhibitors of Recombinant Selenoprotein Glutathione Peroxidase 4 (GPX4) (AID 1845192). For activity change, negative = inhibition: series mostly up to about 50 µM; % is set by controls: 0 for no effect and ±100 for the full control effect. Note: nearly all actives have a fitted effect of over 65% in size. Note: potency is the fitted concentration of half-maximal effect. The method, boiled down: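 qHTS, GR-coupled: GPX4 200 nM + cpd 30 min RT → GSH 1 mM, NADPH 0.5 mM, GR 100 nM → CHP 0.5 mM start; fluor 340/450 at t0 and t15 min; no-enzyme wells as control.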
Phospholipid hydroperoxide glutathione peroxidase GPX4 (Homo sapiens), sequence (P36969 whole entry, looked up): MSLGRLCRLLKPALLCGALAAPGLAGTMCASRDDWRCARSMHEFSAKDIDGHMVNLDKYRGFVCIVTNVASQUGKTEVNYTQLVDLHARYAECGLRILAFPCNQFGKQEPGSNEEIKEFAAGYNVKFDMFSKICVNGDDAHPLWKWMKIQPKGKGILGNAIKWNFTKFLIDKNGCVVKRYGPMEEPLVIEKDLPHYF

For assay [3], the target named is Luciferin 4-monooxygenase (Photinus pyralis) (UniProt P08659). Kind of assay: Primary firefly luciferase (FLuc) qHTS assay for identification of artifact compounds. (AID 1845220).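 For activity change, negative = inhibition: series mostly up to about 54 µM; plate controls were DMSO vehicle for no effect and no enzyme for full effect.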 Note: nearly all actives have a fitted effect of over 60% in size. The method, boiled down: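 qHTS, 15 min compound preincubation with substrate (10 uM luciferin, 10 uM ATP) at RT, then 10 nM FLuc; 5 min; luminescence; % inhibition vs no-enzyme/DMSO controls, 4-parameter Hill fit.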
A general note: In qHTS, concentration-response curves come from the screen itself.

A number with no mark means an inactive call. Inconclusive results are not listed. Active and inactive are the calls of the source. Calls come from the whole dose curve; as a rule, active = well fitted inhibition curve with a large enough effect; inconclusive = small, poorly fitted or top-dose-only effect; inactive = flat fitted curve, though single readings scatter. Where a SMILES comes first, the peptide text is derived from it. [ ]: non-standard residue; d: D form. The star is where a group is joined. ξ: configuration not given here. AFC = O=c1cc(C(F)(F)F)c2ccc(N*)cc2o1; ξPhe(βξ-Me) = CC(c1ccccc1)C(N)C(=O)O; GABA = NCCCC(=O)O

Regarding `COc1ccc(C)c2sc(NC(=O)c3ccncc3)nc12`, the Potency result in assay [1], in assay [2] and in assay [3] was “inactive” in each case.
Turning to `C=CC(C)(C)C12CC3C(=O)NC(Cc4cnc[nH]4)C(=O)N3C1Nc1ccccc12` (configuration not stated), the Potency entry in assay [1], in assay [2] and in assay [3] was “inactive” throughout.
Regarding `COc1ccc(/C=C/C(=O)O[C@@H]2[C@@H](O)[C@H](C)O[C@@H](OC3C4C=COC(O[C@@H]5O[C@H](CO)[C@@H](O)[C@H](O)[C@H]5O)C4C4(CO)OC34)[C@@H]2O)cc1OC` (some centres not stated), the Potency entry in assay [1], in assay [2] and in assay [3] was “inactive” each time.
Regarding `Cc1cc(Nc2ncc(Cl)c(Nc3ccccc3S(=O)(=O)C(C)C)n2)c(OC(C)C)cc1C1CCNCC1`, the Potency entry in assay [1], in assay [2] and in assay [3] was “inactive” in each case.
As to `CC1=CC(=O)CC(C)(C)C1CCC(C)OC1OC(COC(=O)c2cc(O)c(O)c(O)c2)C(O)C(O)C1O` (configuration not stated), the Potency result in assay [1], in assay [2] and in assay [3] was “inactive” throughout.
For the compound `CC1=C2C=C(CO)C(CO)CCC2(C)CCC1=O` (configuration not stated), the Potency entry in assay [1], in assay [2] and in assay [3] was “inactive” in each case.
`CC(=O)OCC(=O)O[C@@H]1[C@H]2[C@@H](OC(=O)c3ccccc3)[C@@H](C)C[C@]2(O)[C@H](OC(C)=O)C2(C)[C@H]3CC(C)(C)C(=O)[C@@H]3CC1(OC(C)=O)[C@@H]2OC(C)=O` (some centres not stated): the Potency entry in assay [1], in assay [2] and in assay [3] was “inactive” each time.
As to `CC(=O)N[C@@H](CC(C)C)C(=O)N[C@@H](CCC(=O)O)C(=O)N[C@@H](CCC(=O)O)C(=O)N[C@@H](CC(=O)O)C(=O)Nc1ccc2c(C(F)(F)F)cc(=O)oc2c1` (Ac-LEED-{AFC}), the Potency in assay [1] was 22.7 µM (active); in assay [2], 20.2 µM (active). The Potency entry in assay [3] is “inactive”.
The matching figures for `COc1cc(C)c(C(=O)O[C@H]2[C@@H](O)[C@H](n3ccc(=O)[nH]c3=O)O[C@@H]2CO)c(OC)c1`: “inactive”, “inactive” and “inactive”.
Regarding `Cc1cn2c(N)c(Cl)cc(C(=O)NCC3CCN(CC(C)C)CC3)c2n1`, the Potency result in assay [1] and in assay [3] was “inactive” throughout. Further, the Potency in assay [2] is 22.7 µM (active).
As to `CC(=O)c1c(C)cc(O[C@@H]2O[C@H](CO)[C@@H](O)[C@H](O)[C@H]2O)cc1O`, the Potency entry in assay [1], in assay [2] and in assay [3] was “inactive” throughout.
As to `CCOC(=O)Nc1nc2ccccc2[nH]1`, the Potency entry in assay [1], in assay [2] and in assay [3] was “inactive” in each case.
Regarding `C=CC(C)(C)O[C@@H]1O[C@H](CO[C@@H]2OC[C@](O)(CO)[C@H]2O)[C@@H](O)[C@H](O)[C@H]1O`, the Potency entry in assay [1], in assay [2] and in assay [3] was “inactive” in each case.
On to `COc1cc(/C=C/C(=O)O[C@H]2[C@H](O)[C@@H](CO)O[C@@]2(CO)O[C@H]2O[C@H](COC(=O)c3ccc(O)cc3)[C@@H](O)[C@H](O)[C@H]2O)cc(OC)c1OC`, for which the Potency result in assay [1], in assay [2] and in assay [3] was “inactive” in each case.
For `CC[C@H](C)/C=C(C)/C=C/C(=O)Cc1cc(O)c(C)c(O)c1C=O`, the Potency result in assay [1], in assay [2] and in assay [3] was “inactive” in each case.
As to `C=C1CCC2[C@@](C)(C=O)CCC[C@]2(C)[C@H]1CC/C(C)=C/CO` (some centres not stated), the Potency entry in assay [1], in assay [2] and in assay [3] was “inactive” in each case.
Take `CC(C)CC1NC(=O)C(C(C)c2ccccc2)NC(=O)C(C(C)C)NC(=O)C(C)NC(=O)CCCNC(=O)C(Cc2c[nH]c3ccccc23)NC(=O)C(C)NC1=O` (stereo not drawn) (cyclo([GABA]AV[ξPhe(βξ-Me)]LAW); configuration not given here): the Potency result in assay [1], in assay [2] and in assay [3] was “inactive” in each case.
As for `C[C@@H]1CC[C@]2(C)C(C[C@@H](O)[C@H](O)[C@]23CO3)[C@@]1(C)CCc1ccoc1` (some centres not stated), the Potency entry in assay [1], in assay [2] and in assay [3] was “inactive” in each case.
For `C/C(=C\CCC(C)(O)c1ccc(C)cc1)C(=O)O` (configuration not stated), the Potency result in assay [1], in assay [2] and in assay [3] was “inactive” in each case.
Take `Cc1onc(-c2ccccc2)c1C(=O)N[C@@H]1C(=O)N2[C@@H]1SC(C)(C)[C@@H]2C(=O)O`: the Potency entry in assay [1], in assay [2] and in assay [3] was “inactive” in each case.
Regarding `CC(=O)O[C@@H]1C[C@]2(C)[C@@]3(CCC4[C@@]5(C)CC[C@H](O[C@@H]6O[C@H](C(=O)O)[C@@H](O)[C@H](O[C@@H]7O[C@H](CO)[C@H](O)[C@H](O)[C@H]7O[C@@H]7O[C@@H](C)[C@H](O)[C@@H](O)[C@H]7O[C@@H]7OC[C@](O)(CO)[C@H]7O)[C@H]6O[C@@H]6O[C@H](CO)[C@H](O)[C@H](O)[C@H]6O)C(C)(C)C5CC[C@]42C)O[C@@H](O)[C@]12C3CC(C)(C)[C@@H](OC(=O)/C=C/c1ccc(O)c(O)c1)[C@@H]2OC(=O)/C=C/c1ccccc1` (some centres not stated), the results for the outcome in assay [1] and in assay [3] were “inactive [at 9.52 µM]” and “inactive [at 11.6 µM]”, respectively. Also, the activity change, negative = inhibition in assay [2] is -12% [at 9.73 µM].
In the case of `C[C@@H]1O[C@@H](O[C@H]2[C@H](OC(=O)C34CCC5(C)C(=CCC6C7(C)CC(O)C(O[C@@H]8O[C@H](C(=O)O)[C@@H](O)[C@H](O)[C@H]8O)C(C)(C(=O)O)C7CCC65C)C3CC(C)(C)CC4O)O[C@H](C)[C@@H](O)[C@@H]2O)[C@H](O)[C@@H](O[C@@H]2OC[C@](O)(CO)[C@H]2O[C@@H]2O[C@H](CO)[C@@H](O)[C@H](O)[C@H]2O)[C@H]1O` (some centres not stated), the activity, negative = inhibition in assay [1] is -10.2% [at 9.52 µM]. Moreover, the activity change, negative = inhibition is -4.3% [at 9.73 µM] in assay [2] and -0.148% [at 11.6 µM] in assay [3].
For the compound `COc1ncc(-c2ccc3c(Nc4cc(Oc5cc(F)cc(F)c5)cc(C(=O)O)c4)c(S(=O)(=O)NC4CC4)cnc3c2)c(OC)n1`, the Potency result in assay [1], in assay [2] and in assay [3] was “inactive” each time.
With `CC1=CCC2C(C)(CO)CCCC2(C)C1CC12OC1C(O)C(CO)=CC2O` (configuration not stated), the Potency result in assay [1], in assay [2] and in assay [3] was “inactive” throughout.
